# Assay results as given in PubChem BioAssay AID624481 (The Scripps Research Institute Molecular Screening Center, 2012).
# Unmarked numbers belong to inactive results. Cut-off read from the data, not from the text of the source: active = inhibition above about 50%; inactive = the rest.
# Target: Prolyl endopeptidase-like (Mus musculus) (UniProt Q8C167)
# Assay: mouse PREPL enzyme inhibition by screening hits – biochemical, gel-based competitive ABPP, fluorescence, HTS hits, PREPL inhibitor project (AID 624481)
# Conditions: purified mouse PREPL, at 20 µM, active compounds read high
# Prolyl endopeptidase-like (Mus musculus), sequence (Q8C167 whole entry, looked up): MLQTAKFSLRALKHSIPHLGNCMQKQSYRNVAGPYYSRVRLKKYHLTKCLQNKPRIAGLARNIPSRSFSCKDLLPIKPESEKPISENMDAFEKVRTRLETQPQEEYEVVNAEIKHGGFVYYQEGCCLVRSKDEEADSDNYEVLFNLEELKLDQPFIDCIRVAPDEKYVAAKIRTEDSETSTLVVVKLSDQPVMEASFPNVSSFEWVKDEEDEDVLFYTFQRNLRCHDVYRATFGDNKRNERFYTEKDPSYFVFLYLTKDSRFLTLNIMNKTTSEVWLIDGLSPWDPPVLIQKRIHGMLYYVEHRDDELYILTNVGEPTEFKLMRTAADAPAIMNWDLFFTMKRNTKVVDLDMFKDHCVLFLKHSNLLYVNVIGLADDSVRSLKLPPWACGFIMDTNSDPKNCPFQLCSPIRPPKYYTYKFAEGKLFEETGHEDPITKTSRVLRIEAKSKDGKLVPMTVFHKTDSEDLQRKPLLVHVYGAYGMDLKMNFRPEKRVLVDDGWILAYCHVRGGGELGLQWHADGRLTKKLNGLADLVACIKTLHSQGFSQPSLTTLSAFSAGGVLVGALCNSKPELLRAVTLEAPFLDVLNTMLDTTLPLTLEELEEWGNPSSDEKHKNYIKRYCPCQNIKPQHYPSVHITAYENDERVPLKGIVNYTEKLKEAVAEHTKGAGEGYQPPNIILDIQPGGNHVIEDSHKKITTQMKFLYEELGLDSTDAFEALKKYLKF
row,Compound,inhibition
1,Cc1ccc(-c2csc(=Nc3cccnc3)n2CCCN2CCCC2=O)cc1C,-149%
2,CCc1ccc(CNc2ccc3c(c2)ncn3C(C)(C)C)cc1,-36%
3,COCCCNC(=O)/C(C#N)=C/c1c(N2CCN(c3ccc(OC)cc3)CC2)nc2c(C)cccn2c1=O,-39%
4,CN(C)c1ccc(NC(=O)c2ccc(Cn3cc([N+](=O)[O-])cn3)cc2)cc1,-9%
5,Cc1ccc(OCC(=O)Nc2ccc(N3CCN(C(=O)c4ccco4)CC3)cc2)c(C)c1,-7%
6,CN(C)c1ccc(C(O)P(=O)(OCc2ccccc2)c2ccc(N(C)C)cc2)cc1 (configuration not stated),-57%
7,CN(C)c1ccc(C=NNC(=S)NCc2ccccc2)cc1,-20%
8,C[C@H]1CN([C@@H](C)CO)C(=O)Cc2cc(NC(=O)CCN3CCOCC3)ccc2O[C@@H]1CN(C)Cc1ccc(Oc2ccccc2)cc1,-27%
9,COc1ccc(N2CCN(C(=O)CN3C(=O)NC(C)(c4ccc5ccccc5c4)C3=O)CC2)cc1 (configuration not stated),-26%
10,C#CCOCCOCCOCCNc1nc(N2CCN(C(=O)CCCCCCCCCCNC(=O)[C@H]([C@@H](C)CC)n3cc(CCCCN=C(N)N)nn3)CC2)nc(N2CCN(C(=O)CCCCCCCCCCNC(=O)[C@H](CO)n3cc(CCCCCN)nn3)CC2)n1,-38%
11,Cc1cccn2c(=O)c3cc(C(=O)NCCc4ccccc4)c(=N)n(CCCn4ccnc4)c3nc12,-33%
12,CCCCCCCCCCCCCCCC[n+]1cccc(C(=O)N(CC)CC)c1,10%
